# From the OligoGym collection
# Molecular target: PTPN7
# Assay: pooled miR-30 sensor sort-seq; sequence = guide strand
# Details: shRNA
# Note: reference of the scale not given here.
row,Sequence,sensor-assay potency score (higher = more potent)
1,TCTTCTTCCAGTTGCTTGGGGC,-0.37
2,TTTGTCTGTCATAAATGCCAGC,-0.867
3,ATTGATGTAATCTCCGTCCTCC,0.571

# Molecular target: PTPRT
# Assay: as above
# Details: shRNA
row,Sequence,sensor-assay potency score (higher = more potent)
1,TTTGTGACCATGACGATGCTGG,0.113
2,TAGTTGATCTCGTAGAGCGTGA,-0.257
3,TAATCGAACACCAGCCTCCAGA,-0.958
4,TAAGTCATCTGCATCCTCGGTT,0.728
5,TAGTGTAGAGAATCGAGGCTGG,0.97
6,TATCTGATATTCATTGACCTGA,-0.134
7,TAGATTTTTTAACACAGCCATG,-1.72
8,TTGGTCTTGATCTTGAGCCTAT,-0.529
9,TTGAGTCGCAATGTAGTGCCGA,-0.352
10,TTTGCTTTGAGGCACTTCCTTT,-1.11
11,TATTGTAGTAGAGAGAACGGAA,-0.217
12,TATCTTGTTTGTCTCTTCCAAA,-1.13

# Molecular target: PXDN
# Assay: as above
# Details: shRNA
row,Sequence,sensor-assay potency score (higher = more potent)
1,TTGAGTTTATAGCTCTGTCAAC,-1.24
2,TTCTATCTGATTAAAGTGCAGG,-0.41
3,TTCCAGAACAAACTCTCTGAAG,-1.36
4,TTCACAGTTCAGCTCTTCCGGG,-0.633
5,TTTTCCACTTTCTGTCACCTGA,0.0535
6,TATCTGATTAAAGTGCAGGTAT,-0.445
7,TTGTAGTGGTAACTTGTTCCGT,-0.383
8,TTCAGCTTGAGCAGCTCCGTGG,-0.881
9,TATAGCTCTGTCAACAGTCGCA,-0.0838
10,TGTAGTGGTAACTTGTTCCGTT,0.669
11,TTGAGGTCGACCATCAAGCCAT,-0.562

# Molecular target: PXN
# Assay: as above
# Details: shRNA
row,Sequence,sensor-assay potency score (higher = more potent)
1,TAGTTCTCCAGGATGGCCCGGG,-0.505
2,TAGAAATCTATCAAAGTCGGTA,0.0963
3,TTTCACAGTAGGGCTGTCCATC,-0.695
4,TTGAGTTGGCCTCATCTGCAGG,-0.889
5,TAGGCTTCTCTTTCGTCAGGGG,0.384
6,TACAGCGTTCAGTTCCAGCAGC,-0.582
7,TTGTTGAGCTGCTTGAGGCAGA,-0.264
8,TTCAGTTCCAGCAGCAGGCGGT,-0.708
9,TCGTGCTCGAAGAAGCTGCCGT,-0.594
10,TTCTCGTGGAACCCTTCGGGAC,-1.59
11,TTGCAGTAGTAGCAGCGCGGGG,-1.51
12,AACATGTCGAAGTAGTCCTTGC,-0.89
